Assay results reported in PubChem BioAssay (EPA / NIEHS).
Results filed as inconclusive are left out. The source made the active and inactive calls. The calls were made as follows, unless noted: active = hit-call score of the fitted dose curve at least 0.9, where 1 is the maximum; inactive = score below 0.9.

Experiments:
[1] = ACEA_ER_80hr: ACEA Biosciences xCELLigence Real-Time Cell Analysis on Estrogen Receptor Agonism for Proliferation (AID 2282667; active = hit-call score of the fitted dose curve at least 0.9, where 1 is the maximum); conditions: T47D proliferation, impedance (xCELLigence), 80 h
Method in brief: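 Estrogen-driven proliferation is captured as electrode impedance in T47D cells 80 h after compound addition. Test articles ran at 8 concentrations, 1:4 dilutions from 100 uM final, in two replicate plates.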

[2] = ATG_CRE_CIS: Attagene CIS-FACTORIAL HepG2 Assay for human cAMP Responsive Element (CRE) binding protein 3 (AID 2282926); conditions: HepG2 CRE cis-reporter, Attagene multiplexed mRNA; actives raise or lower the signal
Method in brief: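 Transfected HepG2 were treated for 24 hours, then RNA was extracted and reporter cDNA amplified with sequence-specific primers. Labelled fragments were separated by capillary electrophoresis, and the CRE signal was fitted bidirectionally with DMSO as baseline.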

[3] = target: CCAAT/enhancer-binding protein beta (Homo sapiens) (UniProt P17676); test: ATG_C_EBP_CIS: Attagene CIS-FACTORIAL HepG2 Assay for human CCAAT/Enhancer Binding Protein (C/EBP) beta (AID 2282927); conditions: HepG2 Attagene cis-factorial transcription factor reporter; actives raise or lower the signal
Method in brief: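 HepG2, transient MRTU transfection, 24 h treatment. RT-PCR plus CE fluorescence; DMSO negative control, bidirectional fit.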

[4] = ATG_CMV_CIS: Attagene CIS-FACTORIAL HepG2 Assay for human CMV (Internal Marker) (AID 2282928); conditions: HepG2 CMV promoter reporter, transcription factor profiling; actives raise or lower the signal;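 also: endpoint acts as a background internal control marker rather than a target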
Method in brief: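 Cell system: HepG2, transiently transfected multiple reporter units under cis promoters. Exposure: 24 h. Detection: RT-PCR, FAM labeling, HpaI digestion, capillary electrophoresis. Analysis: bidirectional, DMSO baseline.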

[5] = ATG_DR4_LXR_CIS: Attagene CIS-FACTORIAL HepG2 Assay for human Liver X Receptor (LXR), DR4 submotif (AID 2282929); conditions: HepG2 Attagene DR4 cis-reporter, mRNA transcription; actives raise or lower the signal
Method in brief: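 Readout: reporter transcript fluorescence after RT-PCR and capillary electrophoresis, fitted bidirectionally against DMSO controls. Human HepG2 liver cells carried transiently transfected multiplexed reporter constructs; endogenous transcription factor activity measured 24 h post-dosing.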

[6] = target: Aryl hydrocarbon receptor (Homo sapiens) (UniProt P35869); test: ATG_Ahr_CIS: Attagene CIS-FACTORIAL HepG2 Assay for human Aryl Hydrocarbon Receptor (Ahr) (AID 2282930); conditions: HepG2 AhR cis-factorial reporter transcription; actives raise or lower the signal
Method in brief: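 Endogenous factor activity is tracked through cis-promoter reporter units transfected into HepG2 cells. Transcript levels at 24 h are read by fluorescent RT-PCR and capillary electrophoresis, with activity in either direction scored relative to DMSO.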

[7] = ATG_AP_1_CIS: Attagene CIS-FACTORIAL HepG2 Assay for human Activator Protein 1 (AP-1) (AID 2282931); conditions: HepG2 Attagene cis-factorial AP-1 reporter mRNA; actives raise or lower the signal
Method in brief: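 Reporter transcripts were measured 24 h after dosing by RT-PCR and capillary electrophoresis of fluorescent fragments. Cells: HepG2 carrying transfected cis-regulated reporter constructs reading endogenous factor activity. Gain or loss fitted against DMSO.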

[8] = ATG_AP_2_CIS: Attagene CIS-FACTORIAL HepG2 Assay for human Activator Protein 2 (AP-2) (AID 2282932); conditions: HepG2 AP-2 cis-reporter, Attagene transcription factor profiling; actives raise or lower the signal
Method in brief: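 HepG2 cells transiently transfected with cis-element reporter units and exposed for 24 h. Reporter mRNA measured by RT-PCR, FAM labelling, HpaI digestion and capillary electrophoresis. Changes in either direction fitted relative to DMSO.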

[9] = ATG_BRE_CIS: Attagene CIS-FACTORIAL HepG2 Assay for human Bone Morphogenetic Protein (BMP) Response Element (BRE) (AID 2282933); conditions: HepG2 BMP response element reporter, Attagene transcription factor profiling; actives raise or lower the signal
Method in brief: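 Endogenous transcription factor activity read in transiently transfected HepG2 cells after 24 h chemical exposure. Bidirectional curve fitting against DMSO; readout is reporter transcript level by RT-PCR with capillary electrophoresis of labelled products.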

[10] = target: Retinoic acid receptor alpha (Homo sapiens) (UniProt P10276); test: ATG_DR5_RAR_CIS: Attagene CIS-FACTORIAL HepG2 Assay for human Retinoic Acid Receptor Alpha (RARE), DR5 submotif (AID 2282934); conditions: HepG2 Attagene cis-factorial RARE DR5 reporter, mRNA; actives raise or lower the signal;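 as to AC50: reporter responds to endogenous RAR alpha beta and gamma in HepG2 not RARA alone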
Method in brief: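 After 24 h of chemical exposure, transiently transfected HepG2 cells were lysed for total RNA; the DR5-regulated reporter transcript was quantified via RT-PCR and capillary electrophoresis, with activity fitted bidirectionally against DMSO.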

[11] = target: Transcription factor E2F1 (Homo sapiens) (UniProt Q01094); test: ATG_E2F_CIS: Attagene CIS-FACTORIAL HepG2 Assay for human E2F Transcription Factor 1 (AID 2282935); conditions: HepG2 Attagene cis-reporter, E2F reporter RNA transcripts; actives raise or lower the signal
Method in brief: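 Endogenous E2F1 activity read through cis-promoter reporter units transfected into HepG2. After 24 h compound treatment, reporter mRNA measured by RT-PCR, HpaI digestion and capillary electrophoresis. Bidirectional fit versus DMSO.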

[12] = ATG_E_Box_CIS: Attagene CIS-FACTORIAL HepG2 Assay for human Enhancer Box (E-box) (AID 2282936); conditions: HepG2 E-box cis-reporter transcription, actives raise or lower the signal
Method in brief: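 HepG2 cells transiently transfected with multiplexed cis-element reporter units, dosed 24 h; reporter mRNA quantified by RT-PCR, 6-FAM labelling, HpaI digestion and capillary electrophoresis. E-box (USF1) signal fitted bidirectionally vs DMSO.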

[13] = ATG_M_61_CIS: Attagene CIS-FACTORIAL HepG2 Assay for M61 Transcription Factor (Internal Marker) (AID 2282937); conditions: HepG2 Attagene CIS-FACTORIAL M61 internal marker reporter; actives raise or lower the signal
Method in brief: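 Readout: fluorescent reporter mRNA fragments resolved by capillary electrophoresis after RT-PCR. Transiently transfected human HepG2 cells carried MRTU constructs reporting endogenous TF activity; 24 h chemical exposure; gain or loss of signal fitted relative to DMSO.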

[14] = ATG_EGR_CIS: Attagene CIS-FACTORIAL HepG2 Assay for human Early Growth Response 1 (EGR1) (AID 2282938); conditions: HepG2 Attagene CIS-FACTORIAL EGR reporter mRNA; actives raise or lower the signal
Method in brief: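 Read-out: fluorescent reporter-mRNA fragments resolved by capillary electrophoresis after RT-PCR, 24 h post-dose in transiently transfected HepG2. Endogenous transcription-factor activity reported via cis-element-regulated reporter units; gain or loss fitted relative to DMSO.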

[15] = ATG_M_19_CIS: Attagene CIS-FACTORIAL HepG2 Assay for M19 Transcription Factor (Internal Marker) (AID 2282939); conditions: HepG2 Attagene CIS-FACTORIAL M19 internal marker reporter; actives raise or lower the signal
Method in brief: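 Internal marker readout, fitted in both directions against DMSO, from HepG2 cells carrying transfected cis-element reporter constructs; RT-PCR and capillary electrophoresis of reporter mRNA after 24 h exposure.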

[16] = ATG_ERE_CIS: Attagene CIS-FACTORIAL HepG2 Assay for Estrogen Response Element (ERE) (AID 2282940); conditions: HepG2 ERE cis-reporter, Attagene RNA transcript; actives raise or lower the signal
Method in brief: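 After 24 h compound treatment, RNA from transfected HepG2 cells was reverse-transcribed, reporter cDNA PCR-amplified, FAM-labelled, HpaI-cut and resolved by capillary electrophoresis. ERE-driven cis reporter transcripts reflect endogenous factors; gain or loss scored against DMSO.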

[17] = ATG_Ets_CIS: Attagene CIS-FACTORIAL HepG2 Assay for human Erythroblast Transformation Specific (ETS) (AID 2282941); conditions: HepG2 ETS cis-reporter transcription, actives raise or lower the signal
Method in brief: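 After transient cis-reporter transfection, HepG2 cells receive test chemical for 24 h. Reporter mRNA levels, measured by RT-PCR and capillary electrophoresis fluorescence, are analysed bidirectionally relative to the DMSO baseline.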

[18] = target: Hepatocyte nuclear factor 3-beta (Homo sapiens) (UniProt Q9Y261); test: ATG_FoxA2_CIS: Attagene CIS-FACTORIAL HepG2 Assay for human Forkhead box A2 (FOXA2) (AID 2282942); conditions: HepG2 cis-reporter transcription factor activity, 24 h; actives raise or lower the signal
Method in brief: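 Readout: fluorescent reporter transcripts resolved by capillary electrophoresis after RT-PCR. Transiently transfected HepG2, 24 h compound exposure, endogenous TF activity at cis promoter elements. Gain or loss of signal fitted relative to DMSO.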

[19] = ATG_FoxO_CIS: Attagene CIS-FACTORIAL HepG2 Assay for human Forkhead box O (FoxO) (AID 2282943); conditions: HepG2 Attagene cis-reporter, FoxO element, mRNA; actives raise or lower the signal
Method in brief: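 Transfected HepG2 reporter cells exposed to test chemical for 24 h; reporter RNA measured by reverse transcription, PCR and fluorescent capillary electrophoresis; curves fitted for increases and decreases against DMSO.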

[20] = ATG_GATA_CIS: Attagene CIS-FACTORIAL HepG2 Assay for human GATA Binding Protein (AID 2282944); conditions: HepG2 GATA cis-element reporter, Attagene multiplex mRNA; actives raise or lower the signal
Method in brief: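 Reporter transcripts from a GATA cis-regulated unit, among multiplexed reporters in transfected HepG2 cells, were measured by RT-PCR with capillary electrophoresis after 24 h dosing. Induction or loss scored relative to DMSO.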

Measured: AC50

Sequence of Hepatocyte nuclear factor 3-beta (Homo sapiens) (Q9Y261 whole entry, looked up): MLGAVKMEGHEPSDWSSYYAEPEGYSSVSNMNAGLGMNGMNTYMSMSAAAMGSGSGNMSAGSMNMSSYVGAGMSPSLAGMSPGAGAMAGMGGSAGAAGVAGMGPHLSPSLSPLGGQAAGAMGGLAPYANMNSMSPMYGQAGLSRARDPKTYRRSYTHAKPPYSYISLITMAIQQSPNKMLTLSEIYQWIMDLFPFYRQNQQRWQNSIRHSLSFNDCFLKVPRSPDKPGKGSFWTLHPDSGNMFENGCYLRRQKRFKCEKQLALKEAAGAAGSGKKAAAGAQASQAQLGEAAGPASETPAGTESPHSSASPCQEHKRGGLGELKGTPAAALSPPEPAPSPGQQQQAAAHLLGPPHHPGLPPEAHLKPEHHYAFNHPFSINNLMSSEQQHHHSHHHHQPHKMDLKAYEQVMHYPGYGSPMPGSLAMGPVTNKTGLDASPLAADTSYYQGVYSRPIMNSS
Sequence of Aryl hydrocarbon receptor (Homo sapiens) (P35869 whole entry, looked up): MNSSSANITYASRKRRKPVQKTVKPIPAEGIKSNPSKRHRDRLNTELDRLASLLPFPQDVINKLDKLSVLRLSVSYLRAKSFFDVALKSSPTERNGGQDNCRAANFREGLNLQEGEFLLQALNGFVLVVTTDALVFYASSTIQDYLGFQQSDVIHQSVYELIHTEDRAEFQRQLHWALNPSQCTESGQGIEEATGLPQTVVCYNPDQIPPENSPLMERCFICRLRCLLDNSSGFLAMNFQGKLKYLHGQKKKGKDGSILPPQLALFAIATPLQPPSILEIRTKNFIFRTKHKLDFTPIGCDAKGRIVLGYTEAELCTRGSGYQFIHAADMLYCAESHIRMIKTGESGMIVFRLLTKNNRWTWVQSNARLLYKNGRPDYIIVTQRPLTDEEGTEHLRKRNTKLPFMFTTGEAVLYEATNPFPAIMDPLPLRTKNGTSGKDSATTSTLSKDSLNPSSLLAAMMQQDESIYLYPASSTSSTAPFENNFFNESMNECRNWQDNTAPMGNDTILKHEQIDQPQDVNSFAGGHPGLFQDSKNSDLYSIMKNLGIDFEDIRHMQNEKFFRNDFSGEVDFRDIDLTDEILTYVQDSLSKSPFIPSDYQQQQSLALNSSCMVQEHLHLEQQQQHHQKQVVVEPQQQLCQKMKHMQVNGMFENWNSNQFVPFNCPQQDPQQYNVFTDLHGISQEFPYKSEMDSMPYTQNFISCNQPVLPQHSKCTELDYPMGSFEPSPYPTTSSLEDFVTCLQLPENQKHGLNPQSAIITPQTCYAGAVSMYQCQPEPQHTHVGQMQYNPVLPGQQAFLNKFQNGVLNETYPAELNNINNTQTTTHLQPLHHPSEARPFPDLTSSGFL
Sequence of CCAAT/enhancer-binding protein beta (Homo sapiens) (P17676 whole entry, looked up): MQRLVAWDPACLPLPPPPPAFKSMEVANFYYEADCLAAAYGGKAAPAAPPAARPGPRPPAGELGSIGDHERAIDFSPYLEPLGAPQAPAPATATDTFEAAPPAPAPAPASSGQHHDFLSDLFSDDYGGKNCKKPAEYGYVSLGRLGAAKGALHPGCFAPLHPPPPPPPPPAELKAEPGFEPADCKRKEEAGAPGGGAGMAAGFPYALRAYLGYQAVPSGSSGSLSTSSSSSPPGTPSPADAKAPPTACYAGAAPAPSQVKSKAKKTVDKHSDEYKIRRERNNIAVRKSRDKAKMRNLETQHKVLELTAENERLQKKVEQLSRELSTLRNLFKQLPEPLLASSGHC
Sequence of Transcription factor E2F1 (Homo sapiens) (Q01094 whole entry, looked up): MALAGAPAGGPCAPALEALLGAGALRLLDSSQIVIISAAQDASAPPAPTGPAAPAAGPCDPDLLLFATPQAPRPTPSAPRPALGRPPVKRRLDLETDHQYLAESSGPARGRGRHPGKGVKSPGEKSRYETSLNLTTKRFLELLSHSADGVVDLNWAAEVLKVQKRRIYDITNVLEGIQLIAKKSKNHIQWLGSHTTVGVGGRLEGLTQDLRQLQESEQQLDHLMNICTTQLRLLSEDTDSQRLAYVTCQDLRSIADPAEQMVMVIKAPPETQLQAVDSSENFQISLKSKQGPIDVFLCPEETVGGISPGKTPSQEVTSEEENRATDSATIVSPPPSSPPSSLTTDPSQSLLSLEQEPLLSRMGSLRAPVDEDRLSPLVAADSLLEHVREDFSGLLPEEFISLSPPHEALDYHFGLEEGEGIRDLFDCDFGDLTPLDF
Sequence of Retinoic acid receptor alpha (Homo sapiens) (P10276 whole entry, looked up): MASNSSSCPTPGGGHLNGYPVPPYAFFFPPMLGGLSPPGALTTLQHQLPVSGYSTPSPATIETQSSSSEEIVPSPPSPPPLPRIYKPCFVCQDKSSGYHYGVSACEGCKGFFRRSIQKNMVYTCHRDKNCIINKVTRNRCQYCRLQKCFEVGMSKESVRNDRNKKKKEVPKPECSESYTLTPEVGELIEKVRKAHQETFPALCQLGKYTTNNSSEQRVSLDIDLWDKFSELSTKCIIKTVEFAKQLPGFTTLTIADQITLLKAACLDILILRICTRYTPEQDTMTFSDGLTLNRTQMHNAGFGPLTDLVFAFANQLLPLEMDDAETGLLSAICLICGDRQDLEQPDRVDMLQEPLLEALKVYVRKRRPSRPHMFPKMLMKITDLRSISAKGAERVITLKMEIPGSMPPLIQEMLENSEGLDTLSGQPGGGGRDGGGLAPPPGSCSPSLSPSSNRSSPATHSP

OCC(F)(F)C(F)(F)C(F)(F)C(F)(F)C(F)(F)C(F)(F)C(F)(F)C(F)(F)CO
active: [1] 188 nM | [16] 163 nM
inactive: all other assays above

O=C(O)C(F)(F)C(F)(F)C(F)(F)OC(F)(F)F
inactive: all assays above

CCN=c1cc2oc3cc(NCC)c(C)cc3c(-c3ccccc3C(=O)OCC)c-2cc1C
active: [1] 35.3 nM | [2] 11.1 µM | [5] 4.45 µM | [7] 2.75 µM | [8] 11.1 µM | [12] 11.1 µM | [14] 11.1 µM
inactive: all other assays above

O=C(O)C(F)(F)OC(F)(F)C(F)(F)OC(F)(F)C(F)(F)OC(F)(F)F
active: [1] 13200 nM | [4] 66.5 µM | [7] 66.5 µM
inactive: all other assays above

OCC(O)CC(F)(F)C(F)(F)C(F)(F)C(F)(F)C(F)(F)C(F)(F)C(F)(F)C(F)(F)F (stereo not drawn)
active: [17] 9.97 µM
not listed: [18]
inactive: all other assays above

O=S(=O)(O)CCC(F)(F)C(F)(F)C(F)(F)C(F)(F)F
inactive: all assays above

Nc1cccnc1N
active: [5] 53.5 µM | [6] 27.4 µM | [7] 16.7 µM | [10] 65.8 µM
not listed: [18]
inactive: all other assays above
